tested on: Perkinsus marinus PRA240; assay: ATP content (proliferation) relative to DMSO control; higher = more parasite growth (less inhibition); conditions: 20 µM; 4 days
Experimental: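 Perkinsus marinus PRA240 trophozoites (2-5x10^6 cells/ml, 100 µl, 96-well) were exposed once to MMV Malaria Box compounds at 20 µM (0.1% DMSO) in triplicate. ATP content (ATPlite bioluminescence) was read at day 4 post-exposure and normalised to DMSO + cells control wells (100% activity). Compounds were identified by joining plate and well to the Malaria Box list.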

Compound | ATP content [%]
CCCCC(O)(c1ccc(Cl)cc1)C(CN1CCOCC1)c1ccc(Cl)cc1 (stereo not given) | 131
O=C(CCc1ccccc1)c1ccccc1OCC(O)CN1CCCCC1 (stereo not given) | 62.3
OC(CNC1CCCCC1)Cn1c2ccc(I)cc2c2cc(I)ccc21 (stereo not given) | 4.02
CC(C)c1ccc(CNCC(O)c2ccccc2)cc1 (stereo not given) | 117
CCCCCCn1c(=N)n(CC(O)COc2cccc(C)c2)c2ccccc21 (stereo not given) | 96.7
O=C(CCl)NCCOc1ccc(Cl)cc1Cl | 99.9
Nc1ccn(C2O[C@H](CO)[C@@H](O)[C@H]2O)c(=O)n1 (stereo not given in full) | 132
CC(C)(C)c1ccc(C(=O)Nc2nc3ccccc3s2)cc1 | 57
O=C(Nc1ccsc1C(=O)NC1CCCCC1)c1ccc(F)cc1 | 90
CCCCCn1c(=N)n(CC(O)COc2cccc(C)c2)c2ccccc21 (stereo not given) | 127
Brc1ccc(Nc2nc3ccccc3nc2Nc2ccc(Br)cc2)cc1 | 18.3
CCN1CCN(c2c(C(=O)c3ccccc3)cnc3cc(OC)c(OC)cc23)CC1 | 199
Cc1ccc2nc(C)cc(Nc3cccc(C(F)(F)F)c3)c2c1 | 121
Oc1ccccc1CN1CCC2(CCCN(Cc3ccccc3F)C2)C1 (stereo not given) | 70.1
CCOc1ccc(CN2CCN(CC(O)COc3ccc(OCC(O)CN4CCN(Cc5ccc(OCC)cc5)CC4)cc3)CC2)cc1 (stereo not given) | 137
CCOc1cccc(C(=O)Nc2ccc(-c3nc4ccccc4[nH]3)cc2)c1 | 143
COc1ccc(C2Sc3ccccc3N=C3C2=C(O)c2ccccc23)cc1 (stereo not given) | 46.2
CN(C)CCCNCc1ccc(-c2ccc(F)c(Cl)c2)o1 | 123
Clc1cc(Br)ccc1-c1ccc(CNCC2CCNCC2)o1 | 243
CC(=O)c1ccc(NC(=O)CSc2nc(-c3ccccc3Cl)ns2)cc1 | 125

Compound | ATP content [%]
COc1cccc(Nc2nc(NCCO)c3ccccc3n2)c1 | 77.5
COCCNC(=O)c1ccc(OC2CCN(Cc3ccc(F)c(F)c3)CC2)c(Cl)c1 | 86.4
CCOc1ccc(-n2cc(-c3ccccc3)c3c(SCc4cc(C)ccc4C)ncnc32)cc1 | 171
O=C(Nc1cccc(C2=NCCN2)c1)Nc1cccc(C2=NCCN2)c1 | 128
CCOc1cc2c(cc1OCC)C(c1cc(Cl)ccc1O)NCC2 (stereo not given) | 91.6
CCN(CC)CCn1c(=N)n(CC(O)c2ccc(Cl)c(Cl)c2)c2ccccc21 (stereo not given) | 110
OC(CNC1CCCC1)Cn1c2ccccc2c2ccccc21 (stereo not given) | 148
COc1ccc(CCN2C(=O)c3[nH]nc(-c4cc(Cl)c(C)cc4O)c3C2c2ccccc2F)cc1 (stereo not given) | 91.4
CCOc1ccc(Nc2ccnc3cc(Cl)ccc23)cc1 | 55.2
Cc1cc(N(C)C)nc(Nc2ccc(NC(=O)Nc3ccccc3)cc2)n1 | 85.9
CC(NCc1ccccc1)c1cc(Cl)ccc1O (stereo not given) | 85.9
CC1(c2ccccc2)Nc2ccccc2-c2nc3ccccc3n21 (stereo not given) | 109
COc1ccc2nc(C)cc(Nc3ccc(Cl)cc3)c2c1 | 103
Cc1ccc(C2CC(C(F)(F)F)n3nc(C(=O)N4CCN(C(c5ccccc5)c5ccccc5)CC4)cc3N2)cc1 (stereo not given) | 144
Cc1sc(NC(=O)c2ccccc2)c(C(c2cccs2)N2CCN(c3ccccc3)CC2)c1C (stereo not given) | 97.8
Oc1c(CN2CCN(c3ccccc3F)CC2)cc(Br)c2cccnc12 | 105
COc1cc(C(=O)Nc2ccc(-c3nc4ccccc4[nH]3)cc2)cc(OC)c1OC | 124
O=C(Nc1cccc(C(F)(F)F)c1)c1cc(Cl)ccc1O | 2.99
CN1CCN(c2ncnc3c2[nH]c2ccc(Cl)cc23)CC1 | 111
COc1ccc(CCn2c(=N)c(C(=O)NCc3cccnc3)cc3c(=O)n4cccc(C)c4nc32)cc1 | 140

From the supplement of paper PMC4206467
